Measured values: PubChem BioAssay
Values joined by “and” are separate entries in the source; they are usually repeats but may differ in a detail not shown here. Equal entries are not always repeated. Values without a mark were called inactive. Active and inactive are the calls of the source.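 How the source made its calls: active means inhibition at or above 50% relative to wild type and mutant plate controls; inactive means inhibition below 50%.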

Test: inhibitors of Chlamydomonas gravitaxis, primary screen, whole organism, Chlamydomonas reinhardtii, WT vs cilia-less mutant, absorbance, 96-well (AID 463189);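 further: 0% = wild type cc124 cells in DMSO and 100% = ciliumless bld1 mutant cells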
Details: OD600 absorbance, 2 days, at 10 µM, active compounds read high

Compound | inhibition
CC1=C[C@@H]2c3cccc4[nH]cc(c34)C[C@H]2N(C)C1 | 69.4% (active)
C=CCN1CC[C@]23c4c5ccc(O)c4O[C@H]2/C(=N/NC(=O)c2ccccc2)CC[C@@]3(O)[C@H]1C5 | 2.64%
CCCN(CCC)C(=O)Cc1c(-c2ccc(Cl)cc2)nc2c(Cl)cc(Cl)cn12 | -9.74%
CN1C(=O)CCS(=O)(=O)C1c1ccc(Cl)cc1 (stereo not drawn) | 9.97%
CCCCC/C=C\C/C=C\C/C=C\C/C=C\CCCC(=O)NCC(=O)O | -0.074%
N[C@@]1(C(=O)O)CC[C@@H](C(=O)O)C1 | 5%
CC(C)NC(C)Cc1ccc(I)cc1 (stereo not drawn) | 22.2%
O=C(O)CC[N+](=O)[O-] | 2.51%
C[C@@H](N)Cc1cnc[nH]1 | -0.522%
Cc1c(C(=O)c2cccc3ccccc23)c2cccc3c2n1[C@H](CN1CCOCC1)CO3 | 9.81%
O=[N+]([O-])c1cc(O)c(O)c([N+](=O)[O-])c1 | -10.8%
c1ccc2c(N3CCNCC3)cccc2c1 | 5.44%
NC(CP(=O)(O)O)C(=O)O (stereo not drawn) | 5.89%
C[N+](C)(C)CC#CCOC(=O)Nc1cccc(Cl)c1 | 2.56%
CCCC[N+]1(C)C2CC(OC(=O)[C@H](CO)c3ccccc3)CC1C1OC12 (stereo partly drawn) | -7.48%
CCCCCCCCC(=O)NCc1ccc(O)c(OC)c1 | 12.3%
CCn1cc(C(=O)O)c(=O)c2ccc(C)nc21 | -5.13% and 33.3%
Cc1ncc(CNC(=O)N(CCCl)N=O)c(N)n1 | 3.94%
CCN(CC)C(=O)N[C@@H]1C[C@@H]2c3cccc4[nH]cc(c34)C[C@H]2N(C)C1 | 5.28%

Compound | inhibition
Ic1ccccc1CNC1C2CCN(CC2)C1C(c1ccccc1)c1ccccc1 (stereo not drawn) | 75.8% (active)
COc1ccccc1N1CCNCC1 | 6.65%
NC(CCCCCP(=O)(O)O)C(=O)O (stereo not drawn) | -3.46%
COc1ccc(CNC(=O)/C=C/c2ccc3[nH]cc(CCN(C)C)c3c2)cc1 | -7.85%
Oc1ccc2c3c1O[C@H]1[C@@H](O)CC[C@@]4(O)C(C2)N(CC2CCC2)CCC314 (stereo partly drawn) | 3.28%
NCc1cc(=O)[nH]o1 | 5.71%
OC1CCCCC1N1CCC(c2ccccc2)CC1 (stereo not drawn) | 3.25%
CNC(=O)OCC[N+](C)(C)C | -0.129%
COc1ccc2c3c1O[C@H]1C(=O)CC[C@@]4(O)C(C2)N(CC2CC2)CCC314 (stereo partly drawn) | 3.52%
O=[N+]([O-])c1ccc(O[C@@H]2O[C@H](CO)[C@@H](O)[C@H](O)[C@H]2F)c([N+](=O)[O-])c1 | 3.53%
CC(Cc1ccc(O)cc1)NCC(O)c1cc(O)cc(O)c1 (stereo not drawn) | 1.02%
CC1(C(=O)O)C2CCC(O2)C1(C)C(=O)O (stereo not drawn) | -0.9%
CN1CC[C@@]2(C)c3cc(O)ccc3N(C)C12 (stereo partly drawn) | -1.8%
CCN1C[C@]2(C)CC[C@H](O)[C@@]34C5C[C@@H]6[C@@H](OC)C[C@@](O)(C5[C@H]6O)[C@@H](CC23)C14 (stereo partly drawn) | 7.34%
CC(C)c1cccc(C(C)C)c1O | -3.28%
CCCN(CCC)C1CCc2ccc(O)cc2C1 (stereo not drawn) | 1.06%
CCNC(=O)[C@H]1O[C@@H](n2cnc3c(N)ncnc32)C(O)[C@H]1O (stereo partly drawn) | -1.46%
CCC1(C2=NCCN2)Cc2ccccc2O1 (stereo not drawn) | -5.93%
C[N+]1(C)CCOC(O)(c2ccc(-c3ccc(C4(O)C[N+](C)(C)CCO4)cc3)cc2)C1 (stereo not drawn) | 1.34%
